Source: PubChem
VP16 counter: counter-screen for ROR gamma inhibitors: Gal4-VP16 reporter; Potency, µM (series often up to 53.6 µM), inactives show top-dose activity, negative = inhibition, most hits filed as inhibitors; 310,000 compounds, 3.5% hits; AID 2546; Drosophila S2 Gal4-VP16 UAS-luciferase, luminescence, 20 h;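 further: Gal4-VP16 expression switched on by copper sulfate through the metallothionein promoter; nearly all actives have a fitted effect of over 50% in size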
ELG1 DNA repair: inhibitors of ELG1-dependent DNA repair in HEK293T cells; 330,000 compounds, 2.3% hits; HEK293T ELG1-luciferase reporter, luminescence, 16 h; DNA damage induced by 5-fluorouridine; Potency, µM (series often up to 46.1 µM), for the others: at the highest dose activity change, negative = inhibition, hits mostly inhibitors; AID 504467; further: nearly all actives have a fitted effect of over 55% in size
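In this reporter screen, reduction of luminescence relative to DMSO vehicle indicated activity. Compounds and 5-fluorouridine were added together to 2,000 cells per well, incubated for 16 hr at 37 °C, then developed with ONE-Glo.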
RORgamma inh: ROR gamma (mouse) transcription inhibition | 310,000 compounds, 5.4% hits | P51450 | Potency, µM (highest dose often 53.6 µM), without a hit: top-dose activity change, negative = inhibition, actives largely listed as inhibitors | Drosophila S2 Gal4-RORgamma UAS-luciferase reporter, 20 h; further: nearly all actives have a fitted effect of over 60% in size
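ROR gamma transcriptional activity was tracked as Gal4-UAS luciferase output in stably transfected Drosophila Schneider cells, with compound added 1 hr before 700 uM copper sulfate induction and a 20 hr ambient-temperature incubation.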
DT40 TDP1 CPT: growth inhibition of DT40 Tdp1-/-;hTDP1 cells with camptothecin (screen for TDP1 inhibitors); chicken DT40 Tdp1-/-;hTDP1 cells + 20 nM CPT, ATP luminescence, 48 h; Potency, µM (titrated, usually from 46.2 µM), for the others: top-dose activity change, negative = growth inhibition, actives largely listed as inhibitors; 420,000 compounds, 12% hits; AID 686979; further: nearly all actives have a fitted effect of over 55% in size
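Chicken DT40 Tdp1-/- cells complemented with human TDP1, 400 cells/well, exposed to compounds plus 20 nM camptothecin for at least 48 h at 37 C; viability read as ATP content by CellTiter-Glo luminescence.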
12-LOX inh: blocks human arachidonate 12S-lipoxygenase | purified 12hLO, xylenol orange hydroperoxide absorbance | Potency, µM (highest dose often 108 µM), without a hit: at the top dose activity change, negative = inhibition, most hits filed as inhibitors | 580,000 compounds, 1.1% hits
Target sequence (P18054 whole entry, looked up): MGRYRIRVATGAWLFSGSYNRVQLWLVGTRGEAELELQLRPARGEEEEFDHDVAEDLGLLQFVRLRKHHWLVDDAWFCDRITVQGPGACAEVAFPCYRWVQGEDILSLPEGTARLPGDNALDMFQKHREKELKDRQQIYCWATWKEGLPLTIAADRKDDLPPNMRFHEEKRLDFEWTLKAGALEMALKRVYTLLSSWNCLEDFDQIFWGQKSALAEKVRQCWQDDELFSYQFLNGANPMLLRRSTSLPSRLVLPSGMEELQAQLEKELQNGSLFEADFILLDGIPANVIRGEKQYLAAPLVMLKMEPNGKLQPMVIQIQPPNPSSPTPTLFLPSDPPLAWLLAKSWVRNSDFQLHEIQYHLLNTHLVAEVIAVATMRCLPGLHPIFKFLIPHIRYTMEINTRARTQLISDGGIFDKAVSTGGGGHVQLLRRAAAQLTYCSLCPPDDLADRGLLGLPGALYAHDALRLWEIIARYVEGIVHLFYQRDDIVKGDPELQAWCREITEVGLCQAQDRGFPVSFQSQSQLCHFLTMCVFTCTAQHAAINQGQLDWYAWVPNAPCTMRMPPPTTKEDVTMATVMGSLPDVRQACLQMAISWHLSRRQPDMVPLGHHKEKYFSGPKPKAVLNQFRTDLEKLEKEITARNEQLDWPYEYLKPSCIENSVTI
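Purified human 12hLO (150 nM final) in 25 mM Hepes, 0.01% Triton X-100, pH 7.0 was preincubated 15 min at room temperature with compound. Then 40 uM arachidonic acid was added, 30 min. Hydroperoxide was read by Fe-XO absorbance ratio 573/405 nm.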
TDP1 cell noCPT: qHTS for Inhibitors of human tyrosyl-DNA phosphodiesterase 1 (TDP1): qHTS in cells in absence of CPT; DT40 Tdp1-/- hTDP1 cells, no CPT, ATP luminescence, 48 h; Potency, µM (highest dose often 46.2 µM), inactives show at the highest dose activity change, negative = growth inhibition, most hits filed as inhibitors; 420,000 compounds, 15% hits; further: nearly all actives have a fitted effect of over 55% in size
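No-CPT arm: Tdp1-/-;hTDP1 DT40 cells (400/well) plus compounds, incubated ≥48 hr at 37 °C. Readout CellTiter-Glo luminescence.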
The depositor's hits bear a star; i = inactive; ? = inconclusive; / = not tested or not shown; [ ] = another dose, or the depositor's remark. Only some compounds are listed: those with a hit (about 15% of all), similar ones and a draw of the others. The call rests on the fitted dose curve; in most records, active means well fitted curve in the direction sought with a large enough effect; inconclusive means small, poorly fitted or top-dose-only effect, or another doubt; inactive means no such curve, though single readings can be large; an effect the other way counts as inactive or inconclusive. On the % scale 0 is the no-effect control and ±100 the full control effect; potency means the concentration at half of the fitted maximal effect.

SMILES | VP16 counter | ELG1 DNA repair | RORgamma inh | DT40 TDP1 CPT | 12-LOX inh | TDP1 cell noCPT
CCOCCOc1nc(C)cc(C)c1S(=O)(=O)c1ccccc1C | -10% | -1% | -4% | -4% | -13% | ?
Cc1ccc(C)c(S(=O)(=O)NCCc2csc(-c3ccc(Cl)cc3)n2)c1 | / | / | / | 29µM* | ? | 16µM*
CC(=O)Nc1cccc(Nc2nc(-c3ccccc3F)nc3ccccc23)c1 | -6% | 15µM* | 7% | ? | -1% | ?
C[C@H]1[C@@H](NC(=O)NCCCc2ccccc2)CC[C@@]23CCCN2C(=O)CCC[C@@H]13 | / | / | / | / | -47% | /
Cc1ccc(OCCN)cc1C | / | / | / | / | 14% | /
Cc1nccc(-c2cccc(N/N=C(\C#N)C(=O)c3ccccc3)c2)n1 | -26% | 15µM* | ? | 21µM* | 224% | 10µM*
O=C(Nc1ccc(Br)cn1)c1ccc2ccccc2c1 | 3% | ? | 3% | ? | ? | 15µM*
O=C(Cc1cccs1)N1CCN(c2cccc(Cl)c2)CC1 | 8% | ? | -6% | -19% | -22% | -25%
C=CCSc1nc2ccccc2c(=O)n1C1CCOC(C)(C)C1 (centres undefined) | 0% | -7% | 1% | 16µM* | 12% | 23µM*
CC1(C)CC(=O)c2sc(NC(=O)c3ccccc3)nc2C1 | 6% | ? | 56% | / | / | /
COc1ccc(NS(=O)(=O)c2cccc(C(=O)N3CCCCCCC3)c2)cc1 | / | -4% | / | ? | 1% | 15µM*
Cc1noc(-c2cn(C3CCN(C(=O)C(C)Oc4ccc(Cl)cc4)CC3)nn2)n1 (centres undefined) | / | / | / | / | 34% | /
COc1ccccc1C1CC(=O)N(Cc2cccc(Cl)c2)c2c1c(C)nn2-c1nc(C)cc(C)n1 (centres undefined) | / | / | / | / | 1% | /
O=C(Nc1ccccc1-c1ccccc1)C12CC3CC(CC(C3)C1)C2 | 3% | ? | ? | ? | 1% | 15µM*
CN1CCc2c(sc(NC(=O)CSc3ccccc3)c2-c2nc3ccccc3s2)C1 | / | / | / | ? | -18% | 21µM*
Cc1ccc(-c2nnc(SCC(=O)N/N=C/c3c(C)nn(-c4ccccc4)c3C)n2-c2ccc(C)cc2)cc1 | -13% | ? | 34% | ? | -16% | ?
O=C(Nc1cnn(Cc2ccc(F)cc2)c1)c1cnccn1 | -6% | 2% | 25% | -1% | 0% | 16%
O=C(NCc1ccccc1OC(F)(F)F)C1CCN(S(=O)(=O)/C=C/c2ccccc2)CC1 | / | / | / | / | 3% | /
COc1ccc(C2Cn3nnc(C(=O)N4CCN(C(=O)c5ccc(F)cc5)CC4)c3CO2)cc1 (centres undefined) | / | / | / | / | -4% | /
CCOc1ccc2c(c1)c(=O)c(C(=O)c1ccc3c(c1)OCO3)cn2Cc1cccc(F)c1 | / | / | / | ? | ? | 23µM*
O=C(C1CCCCC1)N1C[C@H](n2cc(C3CC3)nn2)[C@@H](O)C[C@@H]1c1ccc(Cl)cc1 | / | / | / | -18% | 15% | -29%
COc1cc2cnc(-c3ccccc3)c(-c3cc(OC)c(OC)c(OC)c3)c2cc1OC | / | 9.2µM* | / | ? | 2% | 13µM*
CCN(CC)C1CCOC2(CCN(C(=O)c3sc(C)nc3C)CC2)C1 (centres undefined) | / | / | / | / | 53% | /
COc1cc(/C=C(\C#N)C(=O)N2CCCCC2)ccc1O | 5% | ? | -15% | -14% | 3% | 11%
CCCn1c(-n2nc(C)cc2C)nc2c1c(=O)n(Cc1ccc(F)cc1)c(=O)n2C | / | / | / | / | -2% | /
SMILES | VP16 counter | ELG1 DNA repair | RORgamma inh | DT40 TDP1 CPT | 12-LOX inh | TDP1 cell noCPT
O=C(NNC1=Nc2cccc3cccc1c23)c1ccc(Br)cc1 | 2µM* | -7% | 0.71µM* | 12µM* | ? | 13µM*
Cc1cc(=O)n2c3ccccc3nc2n1CC(=O)c1ccc(Br)cc1 | / | / | / | / | -2% | /
O=C1Cc2c(-c3ccccc3Cl)n[nH]c2CN1Cc1ccccn1 | / | / | / | / | -1%[176 µM] | /
CC(=C\C(=O)O)/C(=C/c1ccco1)C(=O)O | 4% | 12% | 19% | -16% | ? | 20%
O=C(NNC1=NS(=O)(=O)c2ccccc21)c1ccccc1 | ? | ? | 13µM* | -13% | 3% | 23%
CCOc1ccc(CCNC(=O)c2c(C)nn(-c3ccccc3)c2Cl)cc1OCC | 6% | -1% | 13% | 16µM* | 10% | ?
Cc1ccc(CN2CCSc3ccc(C(=O)NCCCN4CCOCC4)cc32)cc1 | -1% | 3% | 1% | 21µM* | ? | ?
COc1ccc(OC)c(NC(=O)COC(=O)COc2c(Cl)cc(Cl)c3ccc(C)nc23)c1 | / | / | / | -17% | 10% | -11%
Cc1ccc2cc(CN(CCCO)S(=O)(=O)c3cccc4nsnc34)c(=O)[nH]c2c1 | ? | 9.2µM* | 22% | ? | 0% | -16%
Cc1cccc(Cc2c(C)nc3nc(SCC(=O)NCc4ccc(F)cc4)nn3c2C)c1 | / | / | / | 16µM* | 0% | 23µM*
COc1ccc(C(=O)NC2CCN(c3cc(-c4ccc(F)cc4)[nH]n3)CC2)c(OC)c1 | / | / | / | / | 10% | /
CCCC(=O)NC(Nc1cccc(C(F)(F)F)c1)C(Cl)(Cl)Cl (centres undefined) | -1% | 2% | 11% | ? | 23% | 21µM*
COc1cc(CNCCN2CCOCC2)ccc1OCc1ccccc1Cl | -4% | -11% | -39% | ? | ? | 18µM*
COc1ccc(C(=O)c2ccc(C)cc2)c(OC)c1OC | / | / | / | 23µM* | ? | 18µM*
Cc1cc(C(C)(C)C)oc1C(=O)N(CC(=O)NC1CCCC1)c1c(C)cccc1C | -5%[0.365 µM] | -9% | -27% | 12µM* | -29% | 5.2µM*
CC(C)(C)C1CCC2(CC1)C(C#N)=C(SCC(=O)NC1CCCCC1)NC(=O)C2C#N (centres undefined) | -20% | ? | 38% | 21µM* | -13% | 16µM*
N#Cc1cccc(OCC(=O)c2ccc3ccccc3c2)c1 | / | / | / | / | 12% | /
CCc1ccccc1N1CCN(S(=O)(=O)c2ccc(F)c(C)c2)CC1 | -2% | ? | -4% | ? | ? | 21µM*
